Consider 94 compounds from PubChem BioAssay AID463173 (ICCB-Longwood Screening Facility, Harvard Medical School, 2010).

The campaign covered roughly 52,000 compounds. About 4,300 (8.3%) were called active. The sample holds actives, similar compounds and a random draw of the others, so the mix is not that of the screen. Unmarked numbers belong to inactive results. No stated cut-off is given here; in the data, active means survival mostly below about 52% (no sharp cut-off); inactive means mostly above about 56%.

The subject of this test is DeltatarO mutant. Briefly: S. aureus survival, RN4220 and DeltatarO strains – OD600, teichoic acid synthesis inhibitors, primary screen (AID 463173). The conditions noted are these: S. aureus RN4220 wild type/DeltatarO growth, OD600, 18 h, active compounds read low, screened at 18.75 µg/mL (by protocol).
With `CCOc1ccc(NC(=O)C2CCN(C(=O)N3CC(C)Oc4ccc(Cl)cc43)CC2)cc1` (centres undefined), the survival was 100%.
For `Nc1c(C(=O)Nc2cccc(F)c2)sc2nc(-c3cccs3)ccc12`, the survival is 69%.
`Cc1oc(CC(C)C)cc1C(=O)O`: the survival is 104%.
Under `CCOc1ccc(NC(=O)CSc2ncc3c(n2)-c2ccc(Cl)cc2N(Cc2ccccc2)S3(=O)=O)cc1` stands 99%; under `Cc1ccc(OCCn2cc(C(=O)C3CCCCC3)c3ccccc32)cc1`, 3% (active); under `COc1ccc(OC)c(NC(=O)C(C)n2nc(C)c3c(C)n(-c4ccccc4)nc3c2=O)c1` (centres undefined), 93%.
`Cc1ccc(CNCc2ccc3c(c2)n(C)c(=O)n3C)cc1`: the survival was 92%.
With `CON(C)c1nc(OCCNC(=O)OCc2ccc(Cl)cc2Cl)nc(N(C)C)n1`, the survival is 76%.
Turning to `COc1ccc(NC(=O)c2sc3nc(-c4cc5cccc(OC)c5oc4=O)[nH]c(=O)c3c2C)cc1`, the survival was 46%.
In the case of `CCOC(=O)c1cccc(NC(=O)NCc2cccn2Cc2ccccc2)c1`, the survival was 119%.
Take `COc1ccc(N2CCN(C(=O)CNC3CC3)CC2)cc1`: the survival was 74%.
In the case of `CCCCCn1c(=O)[nH]c2cc(C(=O)N3CCN(c4cccc(C(F)(F)F)c4)CC3)ccc2c1=O`, the survival is 66%.
Under `Cc1ccccc1Nc1sc(C(=O)c2ccc3c(c2)OCO3)c(N)c1S(=O)(=O)c1ccccc1` stands 78%; under `Cc1ccc(Cn2nc(C)c(NC(=O)c3cc(-c4ccc(F)cc4)on3)c2C)cc1`, 61%; under `Cc1ccccc1NC(=O)CN1C(=O)CCn2nc(-c3cccn3C)cc21`, 83%.
Under `O=C(Nc1ccc(C(F)(F)F)cc1)C1(c2cccs2)CCOCC1` stands 87%; under `O=C(NCc1ccccc1Br)c1cnc2sc(N3CCCCCC3)nn2c1=O`, 94%.
Under `O=C(NCCCO)C(=O)NCC(c1ccc2c(c1)OCO2)N1CCOCC1` (centres undefined) stands 37% (active); under `CCCN1C(=O)C2(c3ccccc31)c1c(oc3cc(C)c(C)cc3c1=O)C(=O)N2CCCOC` (centres undefined), 55% (active); under `CN1CCN(C(=O)C(=O)Nc2c3c(nn2-c2ccc(F)cc2)CSC3)CC1`, 72%.
Turning to `O=C(NCc1ccccc1Cl)c1ccc2c(c1)N(Cc1ccccc1)C(=O)CS2`, the survival is 101%.
For `O=C(O)CCC(=O)NCc1ccccn1`, the survival was 82%.
Under `CCC(C(=O)NC1CCCC1)N(C(=O)Cn1nnc(-c2cccs2)n1)c1cnc2ccccc2c1` (centres undefined) stands 92%.
For `CCCCCOc1ccc(NC(=O)Cn2c(-c3cncs3)nc3ccccc32)cc1`, the survival was 86%.
With `Cc1ccc(C(=O)Nc2ccccc2C(=O)OCc2cc(=O)n3nc(C(C)C)sc3n2)cc1`, the survival is 78%.
With `COc1ccc(C2C=C(c3ccccc3)Nc3nc(NC(=O)/C=C/c4ccc(F)cc4)nn32)cc1` (centres undefined) the figure was 51%; with `Clc1cc2c(cc1C=Nc1ccc(N3CCOCC3)cc1)OCO2`, 83%; with `CCCCN(C)c1nc2c(S(=O)(=O)c3ccc(CC)cc3)nnn2c2ccc(Cl)cc12`, 76%.
In the case of `CC(C)CCOc1ccc(Cn2c(=O)sc3ccccc32)cc1`, the survival is 0% (active).
Consider `Clc1cccc(-c2nnc(CN3CCN(c4ccccn4)CC3)o2)c1`, for which the survival is 82%.
Consider `COc1cc(CN2CCN(S(=O)(=O)c3ccccc3)CC2)cc(OC)c1O`, for which the survival was 57%.
With `CCOc1cc(CNCCSc2nnnn2C)ccc1OCc1ccc(Cl)cc1Cl` the figure was -6% (active).
With `Cc1ccc(OCCCC(=O)Nc2sc3c(c2C(N)=O)CCCC3)cc1`, the survival is 53%.
With `CCOC(=O)c1nnn(C(CC)C(=O)Nc2ccc(F)cc2)c1C(=O)OCC` (centres undefined) the figure was 119%; with `COC(=O)c1ccccc1NC(=O)C1CCCN(c2ncnc3onc(C)c23)C1` (centres undefined), 80%.
With `Cc1c(Cl)cccc1NS(=O)(=O)c1ccc(NS(=O)(=O)c2ccc3c(c2)OCCO3)cc1` the figure was 13% (active); with `CCCCOc1ccc(-c2nnn(C(C)(C)C(=O)O)n2)cc1`, 99%.
For `Cc1c(Cl)cccc1-c1ccc(C(=O)Nc2ccc(F)cc2)o1`, the survival is 1% (active).
Turning to `Cc1nc2nc(SCC(=O)Nc3cccc(Cl)c3)nn2c(C)c1Cc1ccccc1`, the survival was 85%.
`COc1cc(-c2noc(-c3ccc(N4CCOCC4)c([N+](=O)[O-])c3)n2)cc(OC)c1OC`: the survival was 66%.
With `CCC(NC(=O)Nc1cc(OC)ccc1OC)c1c(-n2cccc2)sc2c1CCN(CC)C2` (centres undefined) the figure was 88%; with `Cc1cccc(NC(=O)c2oc3ccccc3c2NC(=O)c2cc(=O)c3ccc(C)cc3o2)c1`, 28% (active); with `CCC(=O)Nc1nnc(S(=O)(=O)N2CCCCCC2)s1`, 89%.
`O=c1c2oc3ccccc3c2n(Cc2cccc(F)c2)c(=O)n1Cc1ccco1`: the survival is 75%.
Under `O=C(Nc1sc2c(c1C(=O)NCc1ccccc1)CCCC2)c1cc(=O)c2cc(Cl)ccc2o1` stands 49%.
With `CN(C)c1ccc(-c2nc(-c3ccco3)no2)cc1[N+](=O)[O-]` the figure was 52%; with `COc1ccc(NC(=O)CCCc2nnc3n(C(C)C)c(=O)c4sccc4n23)cc1Cl`, 93%; with `COc1ccc(CNC(=O)C2CCN(S(=O)(=O)c3ccc4nc5c(c(C(=O)O)c4c3)CCCC5)CC2)cc1`, 99%.
For `Cc1ccc(NC(c2nnc(-c3ccccc3)o2)c2ccccc2F)c(Cl)c1` (centres undefined), the survival was 85%.
Under `Cc1ccccc1C(=O)Nc1cccc(-c2nc3cccnc3s2)c1` stands 81%.
With `Cc1ccc(NC(=O)CCc2nc3cccnc3n2-c2ccccc2)cc1Cl`, the survival was 64%.
Under `Fc1ccc(-c2cn3cc(Cc4ccccc4Cl)sc3n2)cc1` stands 42% (active); under `Cc1cc(-c2ccc(C)c(S(=O)(=O)N(Cc3cccs3)C(C)C)c2)on1`, 65%; under `CCOC(=O)C1=C(CN2CCN(c3ccc(Cl)cc3)CC2)NC(=O)NC1c1ccc(F)cc1` (centres undefined), 70%.
With `O=C(Nc1nc2n(n1)C(c1ccc(Cl)cc1)C=C(c1ccccc1)N2)c1ccco1` (centres undefined) the figure was 35% (active); with `COc1cccc(/C=N/NC(=O)c2cccc(C)c2)c1O`, 2% (active).
For the compound `COc1ccc(OC)c(C2=NS(=O)(=O)N(C)C(C(=O)Nc3ccc(F)cc3F)=C2)c1`, the survival is 72%.
With `Cc1ccc2oc(-c3ccccc3C)nc2c1` the figure was 105%; with `COc1ccc(CCN2C(=O)N(c3ccc(F)cc3)C(=O)C2CC(=O)Nc2ccc(OC)cc2)cc1` (centres undefined), 67%.
On to `CC1CCN(C(=O)CSc2nnc(-c3ccccc3Cl)o2)CC1`, for which the survival was 104%.
Under `CCc1ccc(-n2nc(C)c3c(C)cc(=O)n(CC(=O)Nc4ccc(OC)c(OC)c4)c32)cc1` stands 84%; under `CCOC(=O)c1sc(N2C(=O)c3oc4cc(C)c(C)cc4c(=O)c3C2c2cccc(O)c2)nc1C` (centres undefined), 78%; under `CN(C)c1ccc(CNC(=O)c2cccc(NC(=O)N3CCSc4ncccc43)c2)cc1`, 94%.
Under `CCOC(=O)c1cc(-c2ccc(F)cc2)n(CCC(=O)NCc2ccccc2OC)c1C` stands 52% (active); under `O=C(Nc1ccc2c(c1)N(C1CCCC1)C(=O)c1ccccc1S2)c1ccc(F)cc1`, 66%.
With `COCCNC(=O)C(=O)NCC(c1cccnc1)N1CCN(c2ccccc2)CC1` (centres undefined) the figure was 54% (active); with `COc1cccc(-c2ccc3c(N)c(C(=O)Nc4cc(C(F)(F)F)ccc4OC)sc3n2)c1`, 89%.
Consider `Cc1oc2ncnc(N3CCCCC3)c2c1C(=O)N1CCN(c2ccc(Cl)cc2)CC1`, for which the survival is 60%.
As for `Cc1ccc(Cl)cc1N1CCN(CCNC(=O)Nc2ccccc2Cl)CC1`, the survival is 77%.
Turning to `CC(=O)Nc1ccccc1-c1nc2ccccc2n(CC(=O)Nc2cccc(C)c2C)c1=O`, the survival is 117%.
Under `CCOc1ccccc1NC(=O)c1c(NC(=O)c2cccc(C)c2)sc2c1CCCC2` stands 76%; under `Cn1c(=O)[nH]c(=O)c2[nH]c(NCCO)nc21`, 80%; under `Cc1ccccc1Cn1c(=O)n(CCc2ccccc2)c(=O)c2c(C)c(C)sc21`, -6% (active).
With `Cc1ccccc1CNc1nc(N(C)C)nc2c1cnn2C` the figure was 72%.
Take `CCCCc1ccc(NC(=O)Cn2nnc3sc4c(c3c2=O)CCC(C)C4)cc1` (centres undefined): the survival is 58%.
With `CCOC(=O)c1cnc2c(Cl)c(Cl)ccc2c1NCCN1CCOCC1` the figure was 42% (active); with `COc1ccc(S(=O)(=O)c2nnn(-c3cccc(Cl)c3)c2N)cc1`, 56%; with `CCOc1ccc(CCNC(=O)C2COc3ccccc3C2)cc1OCC` (centres undefined), 0% (active).
Under `CCN1CCN(C(=O)Cn2ncc3c4ccccc4n(Cc4ccccc4F)c3c2=O)CC1` stands 95%.
With `COc1ccccc1N1CCN(C(=O)CCS(=O)(=O)c2cc(Br)cc3c2N(C(=O)C2CC2)CC3)CC1` the figure was 83%; with `CCOc1ccc(-c2nc3ccccc3c(=O)o2)cc1`, 68%.
Turning to `Cn1c(=O)c(C(=O)NCCN2CCNCC2)c(O)c2ccccc21`, the survival is 68%.
With `COc1ccc(-n2nc3ccc(NC(=O)c4cc5ccccc5o4)cc3n2)cc1Cl`, the survival is 159%.
With `COc1ccc(-c2ccc(=O)n(CC(=O)Nc3ccc(N(C)C)cc3)n2)cc1` the figure was 90%; with `CCN(Cc1ccccc1)C(=O)Cn1c(=O)n(-c2ccc(Cl)cc2)c(=O)c2c(C)c(C)sc21`, 76%.
Under `COc1ccc2sc(N3C(=O)C4CC=C(C)CC4C3=O)nc2c1` (centres undefined) stands 103%.
For the compound `Cc1ccc(S(=O)(=O)N2CCCc3cc(NC(=O)c4c(F)cccc4F)ccc32)cc1`, the survival is 73%.
Under `CCc1cc(=O)[nH]c(SCc2nc(-c3ccccc3)no2)n1` stands 95%.
In the case of `Cc1cccc(-c2nc(CN3CCCC(C(=O)NCCc4ccc(Cl)cc4)C3)c(C)o2)c1` (centres undefined), the survival is 34% (active).
Take `CC(C)(C)c1ccccc1NC(=O)CSc1nc(-c2cccs2)cc(C(F)(F)F)n1`: the survival was 23% (active).
Consider `CCCCOc1ccc(S(=O)(=O)NCc2csc(-c3ccc(OC)cc3)n2)cc1`, for which the survival was 88%.
Under `CCN(CC)CCCNC(=O)c1sc2nc3n(c(=O)c2c1C)CCCCC3` stands 111%; under `CCc1ccccc1NC(=O)CSc1nnc(-c2ccccc2)c(-c2ccccc2)n1`, 88%; under `COc1ccc(Cn2nnc3c(=O)[nH]c(C4CCN(C(=O)c5ccc(C)cc5)CC4)nc32)cc1OC`, 24% (active).
